Measured values from PubChem BioAssay AID893 (National Center for Advancing Translational Sciences (NCATS), 2007).
In all, about 75,000 compounds went through this assay and about 5,700 (7.6%) were called active. Inconclusive results (about 7%) are left out. Calls follow the shape of the dose curve; as a rule, active = well fitted inhibition curve with a large enough effect; inconclusive = small, poorly fitted or top-dose-only effect; inactive = no such curve, though single readings can be large or run the other way. Only a selection was taken, and actives are over-represented in it overall.

Target: 3-hydroxyacyl-CoA dehydrogenase type-2 (Homo sapiens) (UniProt Q99714)
Test: qHTS Assay for Inhibitors of HSD17B4, hydroxysteroid (17-beta) dehydrogenase 4; also: nearly all actives have a fitted effect of over 70% in size
Conditions: recombinant HSD17B10, NADH fluorescence kinetic; series mostly up to 57.1 µM; activity change, negative = inhibition: at the top concentration
Excerpt: Assay Overview: NIH Molecular Libraries Screening Centers Network [MLSCN] NIH Chemical Genomics Center [NCGC] Structural Genomics Consortium [SGC] Grant number: None HADH2: Hydroxyacyl-Coenzyme A dehydrogenase, type II, was supplied by researchers at the Structural Genomics Consortium, Oxford University lab (PI Udo Oppermann). The mitochondrial enzyme 17-hydroxysteroid dehydrogenase type 10 (HSD17-10) previously classified as type II hydroxyacyl-CoA dehydrogenase (HADH2) catalyzes the NAD+ dependent oxidation of a variety of substrates including acyl-CoAs, androgens and neurosteroids as well as bile acids(Shafqat N, Marschall HU, Filling C, et al. Biochemical Journal. 2003;376(Pt 1):49-60). […] The enzyme was produced by E.coli fermentation as His-tagged recombinant for the purpose of X-ray structure determination, and had been mass-spectrometry characterized. Inhibition of HADH2 activity was screened by utilizing beta-hydroxybutyryl coenzyme A as an electron donor and NAD+ as an electron acceptor/cofactor. An increase in the fluorescence intensity due to conversion of NAD+ to NADH was used to measure the enzyme activity.
Assay Protocol: Buffer: 100 mM Tris-HCl pH 9.0, containing 0.01 % Tween-20. Reagents/Controls: Buffer in columns 3 and 4 as negative control (no enzyme). Substrate/cofactor solution: 1 mM NAD+ and 90 uM beta-hydroxybutyryl coenzyme A (Sigma-Aldrich, St. Louis, MO) final concentrations dispensed throughout the plate. Enzyme: 20 nM HADH2 final concentration in columns 1, 2, 5-48. Column 1 is neutral (100% activity). Column 2 contained titration of apomorphine (Sigma-Aldrich, A 4393, PubChem CID 2215, top concentration 500 uM, then 1:2 dilution in duplicate) Assay Steps: Three uL of enzyme were dispensed to 1536-well Greiner black solid bottom plates. Compounds and controls (23 nL) were transferred via Kalypsys PinTool. The plates were incubated for 15 min at room temperature, and then 1 uL of substrate/cofactor solution was added to start the reaction. The plates were immediately transferred to and read every 30 seconds for 4 min on ViewLux High-throughput CCD imager (Perkin-Elmer) using 360 nm excitation and 450 nm emission fluorescence protocol. The fluorescence intensity difference between the last and the first time points was used to compute reaction progress.
% is scaled to controls: 0 for no effect and ±100 for the full control effect; potency is read from the fitted curve at half-maximal effect.

Compound	Potency	activity change, negative = inhibition
CC1(C)CC(=O)C(C=NCc2cccnc2)=C(O)C1		-0.881% (inactive)
Cc1cc(NC(=O)c2cc(-c3cccs3)on2)nn1Cc1ccc(Cl)cc1		45.3% (inactive)
CCN(CC)S(=O)(=O)N1CCC(C(=O)NC(C)CCc2ccccc2)CC1 (stereo not given)		-6.36% (inactive)
Cc1ccc(Br)cc1		2.4% (inactive)
Cc1nn2c3ccccc3nc2n(C)c1=O		-6.27% (inactive)
COc1ccccc1NC(=O)CSc1nc2sc(C)c(C)c2c(=O)n1Cc1ccco1		-11.5% (inactive)
O=c1c(-c2ccccc2)coc2c(CN3CCOCC3)c(O)ccc12	31.6 µM (active)	
COc1ccc(N2CCN(C(c3cc4ccc(C)cc4[nH]c3=O)c3nnnn3C3CCCC3)CC2)cc1 (stereo not given)		-0.718% (inactive)
CCCCNC(=O)c1c[nH]c2ccc(S(=O)(=O)Nc3ccc(OCC)cc3)cc2c1=O		-13.3% (inactive)
c1ccc(-n2nnnc2N2CCOCC2)cc1		5.21% (inactive)
Cc1ccc(C(=O)OCC(=O)NCc2ccc3c(c2)OCO3)s1		11.6% (inactive)
CSc1sc(C)cc1C1C(C#N)=C(N)N(c2cccnc2)C2=C1C(=O)CCC2 (stereo not given)	15.8 µM (active)	
Cc1cc2nc(-c3ccc(NC(=O)c4cccnc4)cc3)oc2cc1C		435% (inactive)
c1ccc(CCC2=NCCn3cccc32)cc1		4.34% (inactive)
Nc1ccc(-c2nnc(-c3ccc(-c4ccccc4)cc3)o2)cc1	5.01 µM (active)	
COc1ccc(F)cc1S(=O)(=O)Nc1ccc2c(c1)OCO2		-14.2% (inactive)
CCC1CCCCN1CCNS(=O)(=O)c1ccc2c(c1)CCN2C(C)=O (stereo not given)		7.62% (inactive)
CC(=O)Nn1cc2c(=O)n(C)c(=O)n(C)c2c1		5.62% (inactive)
COc1ccc(N(CC(=O)NC(C)(C)C)C(=O)c2ccco2)cc1		7.51% (inactive)
COc1ccc(S(=O)(=O)N2CCCC(C(=O)N3CCN(C)CC3)C2)cc1C (stereo not given)		10.7% (inactive)
CCOC(=O)c1c(NC(=O)c2cccs2)sc(C)c1C	inactive	
CC(=O)N(CC1CCCO1)C1(C(=O)NC2CCCC2)CCCCC1 (stereo not given)		11.9% (inactive)

Compound	Potency	activity change, negative = inhibition
Cc1ccc2c(CSc3nncs3)cc(=O)oc2c1	12.6 µM (active)	
CCC[C@@H]1C[C@@]1(CCC)C(NS(=O)(=O)c1cccc2cccnc12)c1ccc(Cl)cc1 (stereo not given in full)		1.13% (inactive)
CN(CCCNC(=O)CN1C(=O)CC(C)(C)S(=O)(=O)c2ccccc21)C1CCCCC1		7.28% (inactive)
Cn1c(-c2ccco2)nc2cc3ccccc3cc21	25.1 µM (active)	
C=CCOC(=O)C(C(C)=O)C(NC(=O)OC)c1ccccc1 (stereo not given)		10.6% [at 11.4 µM] (inactive)
O=C1c2ccccc2C(=O)N1CCc1nn[nH]n1		-12.7% (inactive)
COc1ncc2nc(-c3ccc(Cl)cc3)c(=O)n(C)c2n1	31.6 µM (active)	
CCOC(=O)C1CCCN(C(=O)c2ccc(CS(=O)(=O)c3ccc(Br)cc3)o2)C1 (stereo not given)		-0.84% (inactive)
CCOC(=O)CSC1=C(C#N)C(c2sccc2C)CC(=O)N1 (stereo not given)		14.8% (inactive)
CCCn1c(C(O)c2cc(OC)ccc2OC)nc2ccccc21 (stereo not given)		-0.382% (inactive)
O=C(NCc1ccccn1)c1c(O)c2c([nH]c1=O)CCCC2		-2.63% (inactive)
CCC[C@@H]1C[C@@]1(CCC)[C@@H](NC(=O)c1ccccc1)c1ccc(C(=O)OC)cc1		0.355% (inactive)
COCCn1c(=O)c(-c2cccs2)nc2cncnc21	25.1 µM (active)	
Cc1cccc(OCc2nnc(SCc3nc4cc(C(F)(F)F)ccc4c(=O)[nH]3)o2)c1	31.6 µM (active)	
C#CCC(C(=O)OC)(C(=O)OC)C(C[N+](=O)[O-])c1ccccc1 (stereo not given)		-8.6% [at 11.4 µM] (inactive)
COC(=O)[C@@]1(Cc2ccccc2)[C@H]2c3cc(C(=O)N(C)C)n(CCSCCO)c3C[C@H]2CN1C(=O)c1ccccc1		5.51% (inactive)
CC1CCN(c2nc3c(c(=O)[nH]c(=O)n3C)n2CCCc2ccccc2)CC1		8.8% (inactive)
O=C(Nc1cccc(C(=O)N2CCCC2)c1)c1ccccc1		4.43% (inactive)
O=C(CN1C(=O)CCS(=O)(=O)c2ccccc21)NCc1ccc(F)cc1		2.42% (inactive)
O=C(Cn1nnc(-c2ccc(CN3CCOCC3)cc2)n1)NC1CCCCC1		-1.05% (inactive)
CC(=O)OC1CCC2(O)CC1(C)CCC1C2CC1(C)C (stereo not given)		-5.12% (inactive)
CCOCCCNC(=O)c1c[nH]c2cc(C)ccc2c1=O		-2.6% (inactive)

Compound	Potency	activity change, negative = inhibition
CN(C)/C=C1/Nc2ccccc2C1=O		-21.3% (inactive)
CSc1nnc2c(n1)OC(c1cn(C)c3ccccc13)N(C(C)=O)c1ccccc1-2 (stereo not given)		0.0624% (inactive)
O=C(c1ccccc1)N1CCN(C(=O)N2CCCCC2)CC1		3.89% (inactive)
Cc1ccnc(SCCn2c(N(C)Cc3ccccc3)nc3c2c(=O)n(C)c(=O)n3C)n1	31.6 µM (active)	
O=C(Nc1cccnc1)c1ccc2c(c1)OCO2		-2.27% (inactive)
CCN1C(=O)C(C(=O)NC(C)c2ccccc2)C2CC1(C)Oc1ccccc12 (stereo not given)		1.95% (inactive)
C=CCn1c(C(C)NC(=O)CC)nc2ccccc21 (stereo not given)		-4.61% (inactive)
CCN1C(=O)c2cccc3c(N)ccc1c23		0.994% (inactive)
Cc1ccccc1CN1CCN(CC(=O)NCc2ccccn2)C1=O		1.1% (inactive)
CCCCCN(C(=O)NC(=O)Nc1ccccc1C)S(C)(=O)=O		4.95% (inactive)
O=C1Nc2c(Br)cc(Br)cc2C1(O)N1CCOCC1 (stereo not given)		0.821% (inactive)
Cc1ccc(S(=O)(=O)N2C3C=CC(C3)C2C(=O)O)cc1 (stereo not given)		6.36% (inactive)
O=c1ccn(Cc2ccccc2Cl)cc1		0.809% (inactive)
COc1ccc(CC(=O)c2ccc(O)cc2O)cc1OC		-8.11% (inactive)
N#Cc1cccc(-c2nc3cnc(N4CCNCC4)nc3n(C3CC3)c2=O)c1	3.98 µM (active)	
CCOC(=O)N1CCN(C(=O)CSc2ccc(Cl)cc2)CC1		-3% (inactive)
Cc1ccc(NC(=O)c2cc(-c3ccc(C)o3)nc3ccccc23)nc1	31.6 µM (active)	
COc1ccc(C2C3=C(CC(C)(C)CC3=O)Oc3ncn4nc(-c5cccnc5)nc4c32)cc1OC (stereo not given)		6.85% (inactive)
COc1c(F)c(F)c(-c2csc(N)n2)c(F)c1F		-10.2% (inactive)
CCn1nnc(NC(=O)c2cc(Cl)c(OC)c(Cl)c2)n1		6.89% (inactive)
NC(=NC(=O)c1ccccc1)C1=C(O)CCC1=O		2.94% (inactive)
O=C(NCc1ccccn1)Nc1ccc(F)cc1		7.82% (inactive)

Compound	Potency	activity change, negative = inhibition
OC(CCl)CCl		-2.49% (inactive)
COc1ccc(C(=O)n2nc(-c3ccc(Cl)cc3)nc2N)cc1OC		-5.6% (inactive)
O=C1CC2(CCCCC2)Oc2ccc(OCC(=O)N3CCOCC3)cc21	31.6 µM (active)	
O=S(=O)(N1CCOCC1)N1CCN(c2ccccc2F)CC1		0.766% (inactive)
CCOC(=O)N1CCN(C(=O)c2cc3c(ccc4ccccc43)oc2=O)CC1	31.6 µM (active)	
CCn1cc(C(=O)NCc2ccc3c(c2)OCO3)c2cc(OC)c(OC)cc2c1=O		-19.8% (inactive)
C=CCn1c(COc2ccccc2)nnc1SCC(=O)NCC(=O)OCC		0.839% (inactive)
COCCn1c(=O)c(-c2ccccc2)nc2cnc(N3CCOCC3)nc21	20 µM (active)	
CC1CCN(C(=O)CSc2ccc3nnc(-c4cccc(F)c4)n3n2)CC1		-12.3% (inactive)
O=C(O)c1ccc(-n2cccc2)cc1O	31.6 µM (active)	
CCCCn1c(CCCNC(=O)CC)nc2ccccc21		1.46% (inactive)
N=c1c2c3c(sc2ncn1CCCN1CCOCC1)CCCCC3		5.59% (inactive)
COc1cc(Cl)cc(C2NC(=O)NC(C)=C2C(=O)NCc2ccccc2)c1O (stereo not given)		8.34% (inactive)
CN(C)C(=O)/N=N\C(=O)N(C)C		-21.2% (inactive)
CCOc1ccc(C(=O)N(Cc2ccc(N(C)C)cc2)C2CCS(=O)(=O)C2)cc1 (stereo not given)		9.23% (inactive)
CC(=O)Oc1ccc2c(C)c(CC(C)O)c(=O)oc2c1 (stereo not given)	2 µM (active)	
N#Cc1nc(COc2ccc(Cl)cc2)oc1N1CCCC1		-12.5% (inactive)
Cn1c(=NC(=O)CSCC(=O)N2CCCCC2)sc2ccccc21		-7.16% (inactive)
CS(=O)(=O)N1CCN(C(=O)c2cc3ccccc3oc2=O)CC1		-9.3% (inactive)
Cc1ccc2c(NC(=O)C3CC3)cccc2n1		5.59% (inactive)
Cc1ccc2nc(-c3ccccc3)cc(C(=O)O)c2c1		-22.3% (inactive)
COc1ccc(C(=O)NCc2cn3ccccc3n2)cc1	31.6 µM (active)	

Compound	Potency	activity change, negative = inhibition
CCOC(=O)N1CCN(C(=O)CNC(=O)Cc2ccc(Cl)cc2)CC1		8.58% (inactive)
COc1ccc2[nH]c3ccc(OC)cc3c2c1	25.1 µM (active)	
CC1(C)C=CC(=O)[C@]2(C)C1CC(=O)[C@]1(C)C2CC[C@@]2(C)C(c3ccoc3)OC(=O)C3OC321 (stereo not given in full)		0.345% (inactive)
CCn1c(SCC(=O)Nc2nc3ccc(OC)cc3s2)nnc1-c1ccoc1C		-3.39% (inactive)
Cn1c(CCN2CCCCCC2)nc2cc(NC(=O)Nc3ccccc3)ccc21	25.1 µM (active)	
CC(C)(C)C(=O)CCN1C(=O)C2(OCCO2)c2ccccc21		-5.73% (inactive)
COc1ccc(-c2ccnc(SCC(=O)N3CCOCC3)n2)cc1	25.1 µM (active)	
CC1CCCC(N2CCN(C(=O)c3ccc(F)cc3)CC2)C1 (stereo not given)		1.55% (inactive)
Cc1onc(-c2ccccc2Cl)c1C(=O)NCCn1ccc2ccccc21		2.57% (inactive)
Cc1nc2c(c(=O)n1Cc1ccco1)c1nc3ccccc3nc1n2Cc1ccccc1	25.1 µM (active)	
O=C(O)CCC(=O)N(Cc1cccs1)Cc1cccs1		-14.2% (inactive)
Cn1c(=O)n(C)c2cc(C(=O)Nc3ccc4c(c3)OCO4)ccc21		5.94% (inactive)
Cc1cc(C)c2nc3c(c([C@H](O)[C@@H]4CCCCN4)c2c1)CC/C3=C/c1ccc(Cl)cc1		9.81% [at 11.4 µM] (inactive)
Cc1ccc(S(=O)(=O)NCc2nc3ccccc3c(=O)n2N)cc1		-0.665% (inactive)
CCN(CC)S(=O)(=O)c1cccc(C(=O)Nc2ccccc2)c1		2.56% (inactive)
N#Cc1c2c(c(N3CCN(CCO)CC3)n3c1nc1ccccc13)CCCC2		-18.5% (inactive)
Cc1noc(C)c1-c1nc(Nc2ccccc2)c2ccccc2n1	20 µM (active)	
COc1ccccc1-c1nnc(SCC(=O)Nc2cc(C)on2)o1		1% (inactive)
CCOC(=O)n1c(SCC(=O)N(CC)CC)nc2ccccc21		3.57% (inactive)
C/C=C/C=C/C(=O)O		7.5% (inactive)
c1ccc(CSc2nnc(-c3ccco3)c(-c3ccco3)n2)cc1	10 µM (active)	
O=C(NCc1ccco1)C1CCCN(S(=O)(=O)c2cccc3nonc23)C1 (stereo not given)		-23.9% (inactive)
